PNC assembly inh – blocks assembly of the perinucleolar compartment | PC3M PTB-GFP, PNC prevalence imaging, 16 h; active compounds read low | activity change (PNC), negative = inhibition, % at 10 µM | 140,000 tested, 3.1% active | AID 2417;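 active means readout at or below -70, meaning at least 70% loss of cells showing the perinucleolar compartment, a nuclear body marking cancer cells; inconclusive means readout between -30 and a set limit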;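 further: plate controls were DMSO wells for no effect and camptothecin positive control wells for full effect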
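Read-out is percentage of cells bearing a perinucleolar compartment, from automated 20x imaging of fixed, Hoechst-stained PC3M PTB-GFP cells. Cells were seeded 4 h, then exposed 16 h to compound (23 nl of library stock) in duplicate plates.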
ALDH1A1 inh – ALDH1A1 (human) enzyme inhibition; Potency, µM (top dose mostly 75.3 µM), without a hit: top-dose activity, negative = inhibition, usual class: inhibitors; Purified ALDH1A1, NADH fluorescence, propionaldehyde substrate; P00352; 220,000 tested, 7.3% active; active means well fitted inhibition curve with a large enough effect, not every such curve was filed as active; inconclusive means small, poorly fitted or top-dose-only effect, or another doubt; inactive means no such curve, though single readings can be large or run the other way;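 further: potency means the concentration at half of the fitted maximal effect; plate controls were no enzyme wells and a reference inhibitor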
HTT aggregate – inhibitors of mutant huntingtin aggregate formation in PC12 cells; PC12 HttQ103-GFP aggregates, Acumen cytometry, 40 h; Potency, µM (series often up to 46.1 µM), inactives show top-dose activity change, negative = inhibition, hits mostly inhibitors; 220,000 tested, 1.1% active; AID 1688; further: potency means the concentration at half of the fitted maximal effect; on the % scale 0 is the no-effect control and ±100 the full control effect; nearly all actives have a fitted effect of over 60% in size
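PC12/HTTQ103-GFP, ecdysone-inducible; teb 100 nM; cpd qHTS titration; GFP aggregates read on laser cytometer, Ex 488/Em 500-530 nm.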
CBFb RUNX1 block – inhibitors of human CBF-beta and RUNX1 interaction; AlphaScreen CBFb-His/RUNX1-biotin binding, biochemical; Potency, µM (top dose mostly 59.8 µM), inactives show top-dose activity, negative = inhibition, hits mostly inhibitors; 230,000 tested, under 10 active; AID 1477; further: % of control where 0% means no effect
Target sequence (Q01196 whole entry, looked up): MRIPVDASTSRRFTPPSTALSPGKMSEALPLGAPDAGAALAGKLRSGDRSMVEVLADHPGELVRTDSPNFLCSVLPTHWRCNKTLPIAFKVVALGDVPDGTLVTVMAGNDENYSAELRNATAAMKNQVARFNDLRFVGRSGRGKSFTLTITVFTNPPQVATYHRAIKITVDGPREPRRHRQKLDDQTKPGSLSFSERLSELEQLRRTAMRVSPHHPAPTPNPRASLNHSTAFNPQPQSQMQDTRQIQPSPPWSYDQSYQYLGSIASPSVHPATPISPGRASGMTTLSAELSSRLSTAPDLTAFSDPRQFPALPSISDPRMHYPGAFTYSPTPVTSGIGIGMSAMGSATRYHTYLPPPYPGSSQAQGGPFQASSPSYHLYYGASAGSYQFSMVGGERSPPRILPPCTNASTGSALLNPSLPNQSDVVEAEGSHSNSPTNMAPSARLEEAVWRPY
Target sequence (Q13951 whole entry, looked up): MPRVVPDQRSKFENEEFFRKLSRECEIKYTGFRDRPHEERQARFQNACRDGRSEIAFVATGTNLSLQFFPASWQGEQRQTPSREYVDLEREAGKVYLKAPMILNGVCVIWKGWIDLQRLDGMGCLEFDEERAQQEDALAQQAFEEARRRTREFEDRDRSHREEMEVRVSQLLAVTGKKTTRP
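Bead-based AlphaScreen assay; binding partners His-tagged CBF-beta and biotinylated RUNX1 at 30 nM each. Compound exposure 15 min after a 20-min protein preincubation; bead step 90 min; all steps at room temperature.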
HPGD block – blocks human HPGD enzyme activity; purified HPGD, NADH fluorescence kinetic, PGE2 substrate; Potency, µM, for inactives: top-dose activity change, negative = inhibition, actives largely listed as inhibitors; P15428; 150,000 tested, 4.3% active; AID 894; active means well fitted inhibition curve with a large enough effect, not every such curve was filed as active; inconclusive means small, poorly fitted or top-dose-only effect, or another doubt; inactive means no such curve, though single readings can be large or run the other way; further: potency means the concentration at half of the fitted maximal effect; on the % scale 0 is the no-effect control and ±100 the full control effect
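20 nM HPGD preincubated 15 min at room temperature with compound in 50 mM Tris-HCl pH 8, 0.01% Tween 20. Started with 1 mM NAD+ and 30 uM prostaglandin E2; NADH fluorescence (360/450 nm) read 5 times over 30-s intervals, last minus first.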
HTT cytoprotect – Huntington cell model cytoprotection by ATP luminescence. 230,000 tested, 0.14% active. Potency, µM (doses to about 56.4 µM), inactives show cytoprotection (ATP increase), usual class: activators. PC12 HTT-Q103 induced, cytoprotection, ATP luminescence, 40 h; further: potency means the concentration at half of the fitted maximal effect; % of control where 0% means no effect; nearly all actives have a fitted effect of over 45% in size
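Compounds added alongside 100 nM tebufenozide, which induces toxic Q103 huntingtin exon 1-GFP in stable PC12 cells; surviving cells quantified by luminescent ATP measurement. Medium: phenol red-free DMEM, 5% equine and 5% calf serum.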
* hit, by the source's call; ? = inconclusive; nt = no result shown; [ ] = remark or other dose. Rows were chosen to be rich in hits. Some 11% of all compounds tested hit in one or more screens of this group. Unless noted, the call rests on the fitted dose curve; in most records, active means well fitted curve in the direction sought with a large enough effect; inconclusive means small, poorly fitted or top-dose-only effect, or another doubt; inactive means no such curve, though single readings can be large; an effect the other way counts as inactive or inconclusive.

SMILES	PNC assembly inh	ALDH1A1 inh	HTT aggregate	CBFb RUNX1 block	HPGD block	HTT cytoprotect
CCN(CC)C(=O)c1sc(NC(=O)c2ccoc2C)c(C(=O)OC)c1C	67.0	22.4µM*	3.7%[9.22 µM]	-0.4%	14.1µM*	-17.9%
O=S(=O)(Cc1ccccc1)N1CCn2c(nc3ccccc32)C1	-87.1*	-1.9%	24.8%	0.4%	-2.6%	8.9%
CC(C)C[C@H](NC(=O)c1ccc(NCc2cnc[nH]2)cc1-c1cccc2ccccc12)C(=O)O	nt	nt	nt	4.2%	nt	nt
CC(=O)N[C@@H](CCC(=O)O)C(=O)O	nt	nt	8.2%	nt	nt	2µM*
Cc1ncc(CO)c(/C=N/NC(=O)c2cc3c(s2)CCCC3)c1O	nt	?	?	?	nt	8.5%[10 µM]
O=C1NN(c2ccccc2)C(=O)/C1=C/c1ccc(Sc2cccc3ccccc23)o1	-19.9	-5.4%	?	?	17.8µM*	3.3%[10 µM]
C[C@@H]1CCN(C(=O)[C@H](CCCNC(=N)N)NS(=O)(=O)c2cccc3c2NC[C@H](C)C3)[C@@H](C(=O)O)C1	nt	nt	22.0%	nt	nt	-44.0%
O=C(c1ccncc1)N1CCN(C(=O)c2ccco2)CC1	-3.7	-3.4%	1.0%	-4.8%	-15.3%	-0.3%
Nc1cc(S(=O)(=O)O)cc2ccc(S(=O)(=O)O)cc12	nt	?	nt	nt	-20.3%	-8.2%[10 µM]
C[C@@H](CN1CCC(Cc2ccccc2)CC1)[C@H](O)c1ccc(O)cc1	nt	nt	nt	nt	nt	-4.3%[1.9 µM]
COC(=O)C1=C(C)N(Cc2ccco2)C(=O)/C1=C\c1ccc([N+](=O)[O-])cc1	nt	15µM*	?	10.4%	nt	-1.3%[10 µM]
C[n+]1c2n(c3ccccc31)N=C(c1ccc(-c3ccccc3)cc1)CS2	nt	-14.7%	?	-5.2%	nt	-51.8%[10 µM]
Cc1ccc(N(C(=O)CNC(=O)c2ccco2)C(C(=O)NCC2CCCO2)c2ccccc2)cc1 (centres undefined)	-4.1	-1.1%	0.7%	4.0%	-11.5%	28.3%
O=C(O)c1cccnc1SC1CC(=O)N(c2cccc(C(F)(F)F)c2)C1=O (centres undefined)	10.4	12.6µM*	?	14.8%	-16.1%	nt
Nc1ccccc1Sc1nc2ccccc2[nH]1	nt	12.6µM*	-2.9%	-26.8%	nt	-17.2%
Cc1cc(C)n2nc(/C(C#N)=C/c3ccccc3)c(C#N)c2n1	?	?	23.8%	5.1%	?	-3.0%
CCOC(=O)NC(=O)/C(C#N)=C/c1ccc(N(C)C)cc1	nt	12.6µM*	-12.2%[9.22 µM]	2.6%	nt	-0.4%[10 µM]
COc1ccccc1-n1c(=O)oc2ccc(Cl)cc2c1=O	?	?	7.08µM*	7.9%	-9.0%	-88.2%[0.074 µM]
COc1ccccc1NC(=O)CSC1CC(=O)N(c2ccc3c(c2)OCO3)C1=O (centres undefined)	7.5	0.562µM*	27.1%	-10.7%	-19.1%	1.3%[0.074 µM]
CCCC(=O)Nc1ccc(Cl)c(NC(=O)c2cccc(OC)c2)c1	nt	2.82µM*	-16.7%	7.5%	nt	nt
CSCCC(NC(=O)c1ccccc1Br)C(=O)Nc1ccc(C)cc1 (centres undefined)	?	0.9%	15.5%	-10.7%	-7.3%	19.3%[10 µM]
CCOc1ccc(NC(=O)CCN2CCN(S(=O)(=O)c3ccc(OC)cc3)CC2)cc1	-11.5	-7.2%	12.0%	2.5%	-12.5%	-22.1%
C(=N\c1nccs1)/c1c[nH]c2ccccc12	10.5	12.6µM*	-10.4%	1.3%	-8.9%	-19.0%[10 µM]
COc1cccc(C(=O)OCC(=O)Nc2cc(C)c(C)cc2[N+](=O)[O-])c1	?	?	-19.6%	-14.4%	-5.1%	19.1%[10 µM]
Cc1occc1C(=O)NNC1=CC(=O)CC(C)(C)C1	-9.0	9.9%	2.1%	0.7%	-16.9%	nt
SMILES	PNC assembly inh	ALDH1A1 inh	HTT aggregate	CBFb RUNX1 block	HPGD block	HTT cytoprotect
Brc1ccc(C2=Nn3c(Cn4nnc5ccccc54)nnc3SC2)cc1	nt	nt	-18.9%[9.22 µM]	4.4%	nt	0.4%[10 µM]
Cc1onc(-c2ccccc2)c1C(=O)N1CCN(S(=O)(=O)c2ccc3c(c2)OCCO3)CC1	?	3.16µM*	-24.3%	-0.1%	-8.1%	-10.2%[10 µM]
CCOC(=O)c1sc(NC(=O)CSc2nnnn2-c2ccc(C)cc2)c(C(=O)OCC)c1C	-25.0	10.3%	0.4%	-2.3%	-9.0%	15.3%[10 µM]
O=C1Nc2ccc(NS(=O)(=O)c3cccs3)c3cccc1c23	-25.3	15.8µM*	1.7%	1.4%	-15.8%	-28.7%
COC(=O)[C@@]1(Cc2ccc(F)cc2)[C@H]2c3cc(C(=O)N(C)C)n(CCc4ccc(O)c(O)c4)c3C[C@H]2CN1C(=O)c1ccccc1	nt	-8.5%	nt	-11.8%	?	11.5%
CN(C)CCN1C(=O)C(=O)/C(=C(/O)c2ccc3c(c2)OCCO3)C1c1ccccn1 (centres undefined)	nt	nt	-10.6%[9.22 µM]	-12.0%	nt	-23.8%[10 µM]
CCOC(=O)c1c(/N=C/N(C)C)sc(C=O)c1-c1ccccc1	nt	?	-6.0%	6.9%	nt	-42.9%
O=C(CSc1ncn[nH]1)c1ccco1	-6.7	?	-2.6%	6.5%	25.1µM*	-0.1%[10 µM]
Nc1nc(SCC(=O)Nc2cc(-c3ccccc3)nn2-c2ccccc2)n[nH]1	?	10µM*	-0.3%	3.5%	-5.5%	-29.7%
O=C(Cc1csc(N2CCOCC2)n1)N/N=C/c1ccc(O)c(O)c1O	nt	7.51µM*	-5.0%	nt	nt	-22.6%
COC(=O)[C@@]1(Cc2ccccc2-c2ccco2)C=C[C@H](C)[C@@H](c2ccccc2)N1C(=O)C(F)(F)F	nt	0.7%	nt	-1.3%	-19.2%	10µM*
COc1ccc(-n2c(SCC(N)=O)nc3nc4c(cc3c2=O)COC(C)(C)C4)cc1	1.4	3.55µM*	7.9%	4.3%	-22.8%	-36.4%
Cc1cc(-c2ccc(N=Nc3c(S(=O)(=O)O)cc4cc(S(=O)(=O)O)cc(N)c4c3O)c(C)c2)ccc1N=Nc1c(S(=O)(=O)O)cc2cc(S(=O)(=O)O)cc(N)c2c1O	nt	nt	0.02µM*	nt	nt	-22.5%
COc1cc2oc(=O)c(Br)c(C)c2c(OC)c1OC	-14.6	12.6µM*	-14.1%	0.8%	-13.0%	-6.7%
Nc1nc(-c2c[nH]c3ccccc23)cs1	4.0	7.94µM*	-7.9%	-17.8%	-20.7%	-14.0%
NCCSCCc1ccccc1	nt	6.5%[13.5 µM]	nt	nt	-5.8%	-12.4%[10 µM]
